Source: ChEMBL document CHEMBL4296182, “CO-ADD screening of NIH NCI Diversity Set V”
About 30 (0.1%) of roughly 23,000 compounds showed an effect of 50% or more. Only a selection was taken, and strong results are over-represented in it overall. Entries with a potency or affinity are not part of this list.

Tested on: Pseudomonas aeruginosa
Settings: Concentration 20 uM; ASSAY_TEST Inhibition of Bacterial Growth; detection method Absorption (OD600); MEDIA CAMHB; plate type 384well; NBS; CORNING #3640; time 18 hr

Question: With `OCc1ncccc1O` as the compound, how does the Inhibition read?
Answer: Its Inhibition is 3.5%.

Question: `Oc1ccnc2c(Cl)cccc12` was tested. Which Inhibition did it give?
Answer: Its Inhibition is -8.65%.

Question: `Oc1ccc2ccccc2c1/N=N/c1ccc(F)cc1` was tested. Which Inhibition did it give?
Answer: Its Inhibition is 0.71%.

Question: Which Inhibition does the source give for `O=[N+]([O-])c1cccc(/C=C/c2ccccn2)c1` here?
Answer: The Inhibition was 19.15%.

Question: How did the Inhibition turn out when `CSc1nc(S)c2[nH]c(S)nc2n1` was run?
Answer: The Inhibition was 6.05%.

Question: `Cc1ccc(/N=N/c2ccc(N)cc2C)c(S(N)(=O)=O)c1` was tested. Which Inhibition did it give?
Answer: Its Inhibition is -1.43%.

Question: How did the Inhibition turn out when `COc1ccc(/C(C#N)=C/c2cccnc2)cc1` was run?
Answer: Its Inhibition is 11.13%.

Question: For `C=CCC(CC)C(=O)NC(=O)N1CCCc2ccccc21` (centres undefined), which Inhibition is on record?
Answer: The Inhibition was -1.54%.

Question: With `C=C1S/C(=N\c2c(C)cccc2Cl)N(C(=O)c2sc3ccccc3c2Cl)C12CCCCC2` as the compound, how does the Inhibition read?
Answer: The Inhibition was -6.03%.

Question: How did the Inhibition turn out when `COC1OC(CO)C(N=C(C)C)C1O` (centres undefined) was run?
Answer: Its Inhibition is -2.66%.

Question: How did the Inhibition turn out when `c1ccc(Nc2cccc3c(Nc4ccccc4)cccc23)cc1` was run?
Answer: Its Inhibition is 21.7%.

Question: Which Inhibition does the source give for `O=C(Nc1cccnc1)c1cccc([N+](=O)[O-])c1` here?
Answer: Its Inhibition is 8.42%.

Question: With `COC1OC(O)C(NC(=O)C(F)(F)F)CC1O` (centres undefined) as the compound, how does the Inhibition read?
Answer: The Inhibition was 6.88%.

Question: Which Inhibition does the source give for `O=C1CSCc2nc3ccccc3n21` here?
Answer: The Inhibition was 23.81%.
